PubChem BioAssay AID1159580 (chemical genetic matrix, 2015)
Screen size: about 5,500 compounds; about 2,000 (36%) were called active. Roughly 18% stayed inconclusive and do not appear here. Cut-off read from the data, not from the text of the source: active = normalized growth mostly below about 0.91 (no sharp cut-off); inconclusive = no clear call, values can overlap the other calls; inactive = mostly above about 0.92. Some of the results follow.

Test: chemical genetic growth profiling, strain panel (AID 1159580);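 note: tested at 20 µM; growth read once vehicle control cultures reached saturation at 30 °C; 1 = growth at the plate median or of vehicle wells; lower values mean less growth of the strain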
Settings: S. cerevisiae deletion strains, growth OD
[1] = locus YAL013W, strain DEP1, stronger effect = lower value
[2] = locus YDR150W, strain NUM1, stronger effect = lower value
[3] = locus YMR263W, strain SAP30, stronger effect = lower value
[4] = locus YMR307W, strain GAS1, stronger effect = lower value
[5] = locus YNL153C, strain GIM3, stronger effect = lower value
[6] = locus YNL322C, strain KRE1, stronger effect = lower value
[7] = locus YPL055C, strain LGE1, stronger effect = lower value
[8] = locus YPL241C, strain CIN2, stronger effect = lower value
[9] = locus YBR229C, strain ROT2, stronger effect = lower value
[10] = locus YDL101C, strain DUN1, stronger effect = lower value
[11] = locus YGR078C, strain PAC10, stronger effect = lower value
[12] = locus YHR030C, strain SLT2, stronger effect = lower value
[13] = locus YLR039C, strain RIC1, stronger effect = lower value
[14] = locus YLR262C, strain YPT6, stronger effect = lower value

Measured: normalized growth

CC(C)(C)C1(O)CCN2CC3c4ccccc4CCc4cccc(c43)C2C1 (stereo not drawn)
inactive: [1] 1.02 | locus YAL040C, strain CLN3, stronger effect = lower value 0.975 | locus YCL061C, strain MRC1 (second series), stronger effect = lower value 0.986 | [2] 1 | locus YDR363W, strain ESC2, stronger effect = lower value 1.04 | locus YER002W, strain NOP16, stronger effect = lower value 0.993 | [3] 1.01 | [4] 1.02 | [5] 0.983 | locus YNL175C, strain NOP13, stronger effect = lower value 0.996 | locus YNL197C, strain WHI3, stronger effect = lower value 0.972 | locus YNL224C, strain SQS1, stronger effect = lower value 0.997 | [6] 1.01 | locus YOR083W, strain WHI5 (second series), stronger effect = lower value 1.01 | [7] 1.02 | [8] 0.999

CC1(C)OC(=O)C=CC2(C)C1CC(O)C1(C)C2CCC2(C)C(c3ccoc3)OC(=O)C3OC321 (stereo not drawn)
inactive: [1] 1.02 | locus YBR021W, strain FUR4, stronger effect = lower value 0.971 | [9] 1.01 | locus YCL029C, strain bik1, stronger effect = lower value 1.02 | locus YDL035C, strain GPR1, stronger effect = lower value 1.01 | locus YDL074C, strain BRE1, stronger effect = lower value 1.02 | [10] 1.01 | locus YDL134C, strain PPH21, stronger effect = lower value 1.01 | locus YDL185W, strain tfp1, stronger effect = lower value 1.02 | locus YDL192W, strain arf1, stronger effect = lower value 1.01 | locus YDR101C, strain arx1, stronger effect = lower value 0.998 | locus YDR162C, strain NBP2, stronger effect = lower value 1.04 | locus YDR318W, strain mcm21, stronger effect = lower value 1.01 | locus YDR388W, stronger effect = lower value 1.02 | locus YDR502C, strain sam2, stronger effect = lower value 1.04 | locus YER110C, stronger effect = lower value 1.02 | locus YER155C, strain BEM2, stronger effect = lower value 0.996 | locus YER167W, strain BCK2, stronger effect = lower value 0.997 | locus YGL078C, strain dbp3, stronger effect = lower value 1.01 | locus YGL086W, strain mad1, stronger effect = lower value 1.01 | locus YGL248W, strain PDE1, stronger effect = lower value 1.01 | [11] 1 | locus YGR135W, strain pre9, stronger effect = lower value 1.04 | locus YGR252W, strain gcn5, stronger effect = lower value 0.965 | [12] 1.01 | locus YHR079C, strain IRE1 (second series), stronger effect = lower value 1.01 | locus YHR094C, strain hxt1, stronger effect = lower value 1.02 | locus YHR129C, strain ARP1, stronger effect = lower value 1 | locus YHR200W, strain rpn10, stronger effect = lower value 1.01 | locus YIL066C, strain RNR3, stronger effect = lower value 1.01 | locus YIL073C, strain SPO22, stronger effect = lower value 1.03 | locus YIL125W, strain kgd1, stronger effect = lower value 1.02 | locus YIR030C, strain dcg1, stronger effect = lower value 1.01 | locus YJL095W, strain BCK1, stronger effect = lower value 1.03 | locus YJL134W, strain LCB3, stronger effect = lower value 1.01 | locus YJL168C, strain set2, stronger effect = lower value 1.01 | locus YJL187C, strain SWE1 (second series), stronger effect = lower value 1.01 | locus YKL009W, strain mrt4, stronger effect = lower value 1.01 | locus YKL068W, stronger effect = lower value 1.02 | locus YKL085W, strain MDH1 (second series), stronger effect = lower value 1 | locus YKL085W, strain MDH1, stronger effect = lower value 1 | locus YKR001C, strain vps1, stronger effect = lower value 1.04 | [13] 1.05 | locus YLR058C, strain SHM2, stronger effect = lower value 1.01 | locus YLR102C, strain apc9, stronger effect = lower value 1.01 | [14] 1.09 | locus YLR268W, strain sec22, stronger effect = lower value 1.02 | locus YLR330W, strain CHS5, stronger effect = lower value 1.01 | locus YLR342W, strain FKS1 (second series), stronger effect = lower value 0.995 | locus YLR371W, strain rom2, stronger effect = lower value 0.997 | locus YLR418C, strain cdc73, stronger effect = lower value 1.05 | locus YML016C, strain PPZ1, stronger effect = lower value 1.01 | locus YML032C, strain rad52, stronger effect = lower value 1.02 | locus YML124C, strain tub3, stronger effect = lower value 1.01 | locus YMR078C, strain ctf18, stronger effect = lower value 1 | locus YMR223W, strain ubp8, stronger effect = lower value 1.01 | [3] 1.01 | [4] 1.06 | locus YNL067W, strain RPL9B, stronger effect = lower value 1.02 | [5] 1.01 | locus YNL233W, strain BNI4, stronger effect = lower value 1.01 | locus YNL250W, strain rad50, stronger effect = lower value 1.01 | locus YNL271C, strain bni1, stronger effect = lower value 1.01 | locus YNL298W, strain CLA4, stronger effect = lower value 1.04 | locus YNL307C, strain MCK1, stronger effect = lower value 1.02 | [6] 1 | locus YNR052C, strain pop2, stronger effect = lower value 1.02 | locus YOL012C, strain htz1 0.873 | locus YOL147C, strain pex11, stronger effect = lower value 1.01 | locus YOR061W, strain CKA2, stronger effect = lower value 1.01 | locus YOR069W, strain VPS5, stronger effect = lower value 1.01 | locus YOR136W, strain idh2, stronger effect = lower value 1.02 | locus YOR144C, strain elg1, stronger effect = lower value 1.01 | locus YOR184W, strain ser1, stronger effect = lower value 0.995 | locus YOR316C, strain cot1, stronger effect = lower value 1.02 | [8] 1.01 | locus YPR119W, strain clb2, stronger effect = lower value 1 | locus YPR141C, strain kar3, stronger effect = lower value 1.01 | locus YPR167C, strain met16, stronger effect = lower value 1 | strain wtn01, stronger effect = lower value 1.01

Cc1ccc(NC(=O)c2c(F)cccc2Cl)c(C(=O)Nc2ccc(F)cc2)c1
inactive: [1] 0.993 | [9] 0.998 | [10] 1.02 | [2] 1.02 | locus YEL061C, strain CIN8, stronger effect = lower value 0.987 | [11] 1.02 | locus YGR229C, strain SMI1, stronger effect = lower value 1.01 | [12] 1.06 | locus YHR087W, strain rtc3, stronger effect = lower value 0.976 | locus YJR043C, strain POL32, stronger effect = lower value 1.02 | locus YJR075W, strain HOC1, stronger effect = lower value 1.01 | [13] 0.868 | locus YLR058C, strain SHM2 (second series), stronger effect = lower value 0.995 | locus YLR085C, strain ARP6, stronger effect = lower value 1.03 | [14] 0.933 | locus YML094W, strain GIM5, stronger effect = lower value 1.01 | locus YMR219W, strain ESC1, stronger effect = lower value 1 | [3] 1 | [4] 1.1 | [5] 1.03 | locus YNL298W, strain CLA4 (second series), stronger effect = lower value 1.02 | [6] 0.997 | locus YNR030W, strain Alg12, stronger effect = lower value 1 | locus YOL006C, strain TOP1, stronger effect = lower value 1.02 | [7] 0.952 | [8] 1.03 | locus YPR135W, strain CTF4, stronger effect = lower value 1.05
